Assay in all cases: DAPPL (digital affinity profiling via proximity ligation, sequencing); 10 mM Tris-HCl pH 7.5, 50 mM NaCl, 1 mM DTT, 4% glycerol, room temperature, 30 min; GST-TFs on glutathione beads, 16-mer random dsDNA library, 0.1% formaldehyde crosslink after washing; high values mean tight binding
Common to all, as to settings: protein: recombinant; tags: N-terminal GST; dsDNA, one strand shown

Assay [1] addresses T1, ERF (Homo sapiens, UniProt P50548 1-548).
T1 sequence: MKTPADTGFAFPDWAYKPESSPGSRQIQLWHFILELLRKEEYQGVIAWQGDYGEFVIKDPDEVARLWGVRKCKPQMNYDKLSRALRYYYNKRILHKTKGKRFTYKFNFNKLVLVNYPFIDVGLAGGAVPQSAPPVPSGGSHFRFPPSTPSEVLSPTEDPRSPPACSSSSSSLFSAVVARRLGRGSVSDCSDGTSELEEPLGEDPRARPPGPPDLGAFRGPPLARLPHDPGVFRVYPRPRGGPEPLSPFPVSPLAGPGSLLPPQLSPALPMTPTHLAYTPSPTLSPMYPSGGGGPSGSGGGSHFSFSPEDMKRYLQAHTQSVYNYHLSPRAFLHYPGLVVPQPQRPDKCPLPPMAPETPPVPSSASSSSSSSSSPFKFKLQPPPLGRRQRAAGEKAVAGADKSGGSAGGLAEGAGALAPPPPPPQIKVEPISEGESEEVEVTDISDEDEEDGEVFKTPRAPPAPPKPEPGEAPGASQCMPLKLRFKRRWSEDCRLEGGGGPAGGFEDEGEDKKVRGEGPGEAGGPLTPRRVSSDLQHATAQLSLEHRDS
The procedure, abridged:
(§1)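 Human transcription factors carrying a GST fusion were produced in yeast, bound to glutathione beads, tagged with DNA barcodes and pooled together with a tag-only sample. Each pool was held with 200 nmole of a random double-stranded 16-mer DNA library in Tris/NaCl/DTT/glycerol buffer for 30 min at room temperature, then washed, crosslinked in 0.1% formaldehyde, proximity-ligated with BsaI/T4 ligase (1 h, 37 °C), PCR-amplified and sequenced on an Illumina NextSeq500. Binding signal is the read frequency of each hexamer for a given factor divided by its frequency in the tag-only sample.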

Assay [2] concerns the target T2, ETV3L (Homo sapiens, UniProt Q6ZN32 1-361).
T2 sequence: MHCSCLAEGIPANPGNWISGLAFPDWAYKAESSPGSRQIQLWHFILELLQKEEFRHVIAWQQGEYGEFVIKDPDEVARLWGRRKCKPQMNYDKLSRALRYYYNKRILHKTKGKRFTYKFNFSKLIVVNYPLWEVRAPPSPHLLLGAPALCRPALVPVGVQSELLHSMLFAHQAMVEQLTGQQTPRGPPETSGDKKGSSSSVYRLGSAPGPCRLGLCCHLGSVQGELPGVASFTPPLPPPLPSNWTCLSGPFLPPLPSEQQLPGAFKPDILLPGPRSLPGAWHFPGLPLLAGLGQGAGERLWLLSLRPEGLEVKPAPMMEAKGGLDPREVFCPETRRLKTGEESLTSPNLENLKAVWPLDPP
The procedure, abridged: as §1

The target of assay [3] is T3, ETS2 (Homo sapiens, UniProt P15036 1-469).
T3 sequence: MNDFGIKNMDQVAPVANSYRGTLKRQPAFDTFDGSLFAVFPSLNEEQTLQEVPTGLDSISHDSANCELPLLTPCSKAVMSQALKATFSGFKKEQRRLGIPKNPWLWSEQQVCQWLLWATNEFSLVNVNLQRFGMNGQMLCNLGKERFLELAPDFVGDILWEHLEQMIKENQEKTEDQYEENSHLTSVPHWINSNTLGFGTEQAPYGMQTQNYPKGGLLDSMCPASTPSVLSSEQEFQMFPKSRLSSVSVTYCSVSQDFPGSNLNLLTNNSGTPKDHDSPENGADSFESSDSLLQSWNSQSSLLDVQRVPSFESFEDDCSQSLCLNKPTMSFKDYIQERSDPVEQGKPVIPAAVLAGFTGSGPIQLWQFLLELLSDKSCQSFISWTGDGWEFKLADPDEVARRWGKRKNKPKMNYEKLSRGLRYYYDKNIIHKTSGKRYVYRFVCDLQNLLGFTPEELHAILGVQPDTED
The procedure, abridged: as §1

Assay [4] concerns the target T4, SPDEF (Homo sapiens, UniProt O95238 1-335).
T4 sequence: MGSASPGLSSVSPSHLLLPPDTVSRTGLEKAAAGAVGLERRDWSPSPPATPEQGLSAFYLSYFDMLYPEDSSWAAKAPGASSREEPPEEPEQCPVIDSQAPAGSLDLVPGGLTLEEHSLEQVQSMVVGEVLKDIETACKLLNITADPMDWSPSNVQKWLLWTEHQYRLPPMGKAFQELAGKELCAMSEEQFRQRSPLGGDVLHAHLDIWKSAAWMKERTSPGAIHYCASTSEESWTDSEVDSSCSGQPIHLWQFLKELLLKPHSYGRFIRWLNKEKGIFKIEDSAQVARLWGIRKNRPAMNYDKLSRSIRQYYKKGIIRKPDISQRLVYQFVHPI
The procedure, abridged: as §1

Assay [5] addresses T5, ETV7 (Homo sapiens, UniProt Q9Y603 1-341).
T5 sequence: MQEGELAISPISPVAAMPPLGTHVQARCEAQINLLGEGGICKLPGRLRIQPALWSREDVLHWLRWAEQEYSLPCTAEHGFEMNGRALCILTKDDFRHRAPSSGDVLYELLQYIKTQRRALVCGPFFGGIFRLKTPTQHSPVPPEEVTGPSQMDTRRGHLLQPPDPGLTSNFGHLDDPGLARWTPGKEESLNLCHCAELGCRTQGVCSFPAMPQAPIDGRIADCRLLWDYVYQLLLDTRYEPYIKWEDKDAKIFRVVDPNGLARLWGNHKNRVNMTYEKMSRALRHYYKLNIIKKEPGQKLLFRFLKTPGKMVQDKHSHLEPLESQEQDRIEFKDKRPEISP
In short, it runs like this: as §1

The target in assay [6] is T6, ELF5 (Homo sapiens, UniProt Q9UKW6-2 1-255).
T6 sequence: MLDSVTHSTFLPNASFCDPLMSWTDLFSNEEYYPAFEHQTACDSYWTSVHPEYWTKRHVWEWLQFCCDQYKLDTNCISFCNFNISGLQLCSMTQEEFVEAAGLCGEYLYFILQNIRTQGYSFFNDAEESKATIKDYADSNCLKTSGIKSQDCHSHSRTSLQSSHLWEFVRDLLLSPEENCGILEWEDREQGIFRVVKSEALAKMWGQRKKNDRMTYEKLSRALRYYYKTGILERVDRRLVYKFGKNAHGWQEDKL
In short, it runs like this: as §1

The target of assay [7] is T7, ETV3 (Homo sapiens, UniProt P41162-2 1-143).
T7 sequence: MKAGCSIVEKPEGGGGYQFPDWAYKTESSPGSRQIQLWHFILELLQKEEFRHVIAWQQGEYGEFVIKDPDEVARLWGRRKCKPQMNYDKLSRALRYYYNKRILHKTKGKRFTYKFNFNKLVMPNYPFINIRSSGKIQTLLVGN
In short, it runs like this:
as §1

Assay [8] deals with ETV6 (Homo sapiens, UniProt P41212 1-452). In short, it runs like this: as §1
Sequence of ETV6 (P41212 whole entry): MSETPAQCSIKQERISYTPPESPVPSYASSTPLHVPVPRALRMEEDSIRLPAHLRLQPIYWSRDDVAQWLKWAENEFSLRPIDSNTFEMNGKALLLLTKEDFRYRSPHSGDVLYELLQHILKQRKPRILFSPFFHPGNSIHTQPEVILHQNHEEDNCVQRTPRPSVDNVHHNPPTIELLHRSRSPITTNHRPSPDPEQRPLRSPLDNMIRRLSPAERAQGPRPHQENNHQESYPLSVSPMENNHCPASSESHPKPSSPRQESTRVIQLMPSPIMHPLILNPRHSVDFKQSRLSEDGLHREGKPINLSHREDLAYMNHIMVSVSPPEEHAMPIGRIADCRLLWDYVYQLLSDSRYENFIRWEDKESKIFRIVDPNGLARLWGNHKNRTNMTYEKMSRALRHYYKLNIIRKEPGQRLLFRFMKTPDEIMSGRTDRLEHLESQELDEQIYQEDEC

As to CACTCT, the binding signal in assay [1] is 1.37 fold enrichment (6-mer frequency, TF over GST control); in assay [2], 1.29 fold enrichment (6-mer frequency, TF over GST control); in assay [3], 1.27 fold enrichment (6-mer frequency, TF over GST control); in assay [4] it was 1.14 fold enrichment (6-mer frequency, TF over GST control); in assay [5], 1.19 fold enrichment (6-mer frequency, TF over GST control); in assay [6], 1.18 fold enrichment (6-mer frequency, TF over GST control). The binding signal in assay [7] was 1.43 fold enrichment (6-mer frequency, TF over GST control); in assay [8], 1.23 fold enrichment (6-mer frequency, TF over GST control).
With GTTACT, the binding signal is 1.24 fold enrichment (6-mer frequency, TF over GST control) in assay [1]; 1.1 fold enrichment (6-mer frequency, TF over GST control) in assay [2]; 1.21 fold enrichment (6-mer frequency, TF over GST control) in assay [3]; 1.18 fold enrichment (6-mer frequency, TF over GST control) in assay [4]; 1.25 fold enrichment (6-mer frequency, TF over GST control) in assay [5]; 1.17 fold enrichment (6-mer frequency, TF over GST control) in assay [6]. Also, the binding signal was 1.28 fold enrichment (6-mer frequency, TF over GST control) in assay [7] and 1.21 fold enrichment (6-mer frequency, TF over GST control) in assay [8].
For the sequence TGCTTG, the binding signal in assay [1] was 1.14 fold enrichment (6-mer frequency, TF over GST control); in assay [2] it was 1.13 fold enrichment (6-mer frequency, TF over GST control); in assay [3], 1.14 fold enrichment (6-mer frequency, TF over GST control); in assay [4], 1.11 fold enrichment (6-mer frequency, TF over GST control); in assay [5], 1.19 fold enrichment (6-mer frequency, TF over GST control); in assay [6] it was 1.04 fold enrichment (6-mer frequency, TF over GST control). Further, the binding signal in assay [7] was 1.17 fold enrichment (6-mer frequency, TF over GST control); in assay [8], 1.11 fold enrichment (6-mer frequency, TF over GST control).
Consider CACACA, for which the binding signal was 1.16 fold enrichment (6-mer frequency, TF over GST control) in assay [1]; 1.22 fold enrichment (6-mer frequency, TF over GST control) in assay [2]; 1.14 fold enrichment (6-mer frequency, TF over GST control) in assay [3]; 1.07 fold enrichment (6-mer frequency, TF over GST control) in assay [4]; 1.1 fold enrichment (6-mer frequency, TF over GST control) in assay [5]; 1.06 fold enrichment (6-mer frequency, TF over GST control) in assay [6]. Also, the binding signal was 1.1 fold enrichment (6-mer frequency, TF over GST control) in assay [7] and 1.18 fold enrichment (6-mer frequency, TF over GST control) in assay [8].
For the sequence CCCTTT, the binding signal in assay [1] was 1.42 fold enrichment (6-mer frequency, TF over GST control); in assay [2], 1.51 fold enrichment (6-mer frequency, TF over GST control); in assay [3] it was 1.37 fold enrichment (6-mer frequency, TF over GST control); in assay [4], 1.51 fold enrichment (6-mer frequency, TF over GST control); in assay [5], 1.34 fold enrichment (6-mer frequency, TF over GST control); in assay [6], 1.52 fold enrichment (6-mer frequency, TF over GST control). The binding signal in assay [7] was 1.36 fold enrichment (6-mer frequency, TF over GST control); in assay [8] it was 1.4 fold enrichment (6-mer frequency, TF over GST control).
TCAAAG: the binding signal in assay [1] was 1.08 fold enrichment (6-mer frequency, TF over GST control); in assay [2], 1.12 fold enrichment (6-mer frequency, TF over GST control); in assay [3], 1.12 fold enrichment (6-mer frequency, TF over GST control); in assay [4], 1.01 fold enrichment (6-mer frequency, TF over GST control); in assay [5], 1.1 fold enrichment (6-mer frequency, TF over GST control); in assay [6] it was 1.04 fold enrichment (6-mer frequency, TF over GST control). Further, the binding signal in assay [7] is 1.07 fold enrichment (6-mer frequency, TF over GST control); in assay [8] it was 1.09 fold enrichment (6-mer frequency, TF over GST control).
Consider GGGTTT, for which the binding signal in assay [1] was 1.17 fold enrichment (6-mer frequency, TF over GST control); in assay [2], 1.1 fold enrichment (6-mer frequency, TF over GST control); in assay [3], 1.1 fold enrichment (6-mer frequency, TF over GST control); in assay [4] it was 1 fold enrichment (6-mer frequency, TF over GST control); in assay [5], 1.12 fold enrichment (6-mer frequency, TF over GST control); in assay [6] it was 1.1 fold enrichment (6-mer frequency, TF over GST control). In addition, the binding signal in assay [7] was 1.18 fold enrichment (6-mer frequency, TF over GST control); in assay [8], 1.07 fold enrichment (6-mer frequency, TF over GST control).

The values above are taken from PMC7862700, “An all-to-all approach to the identification of sequence-specific readers for epigenetic DNA modifications on cytosine”.
